Among all 3,300 compounds or so, about 280 (8.5%) were called active.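 The calls were made as follows: active = mean growth inhibition over the two runs of 50% or more; inactive = mean growth inhibition under 50%.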 The full list was thinned out, with actives kept by preference.

A short description of this experiment: A549 NSCLC cell proliferation inhibitors – ATP luminescence, human non-small cell lung line, primary screen (AID 371).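 Also: compound exposure lasted 72 h before the ATP read; 0% = untreated cell signal and 100% = no luminescence left.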 The conditions noted are these: at 10 µM, active compounds read high.
As to `COc1cccc(OCCN2CCN(c3ncnc4c3cnn4-c3ccccc3)CC2)c1`, the growth inhibition was 46.7% (inactive).

As for `COc1cccc(Cn2c(NCc3ccco3)nc3c2c(=O)n(C)c(=O)n3C)c1`, the growth inhibition was 51.8% (active).

Consider `CCOC(=O)CNC(=O)CNC(=O)c1ccc(OC)cc1`, for which the growth inhibition is 2.92% (inactive).

`C/C(=N\O)c1ccc2[nH]ccc2c1`: the growth inhibition was 9.01% (inactive).

As to `COc1ccccc1C(=O)NC(=Nc1nc2ccccc2o1)NC(=O)c1ccccc1OC`, the growth inhibition was 67.3% (active).

On to `O=C(O)C(O)c1ccco1` (centres undefined), for which the growth inhibition was 3.07% (inactive).

As for `Nc1nnnn1N=C1CCCCC1`, the growth inhibition is -2.31% (inactive).

Take `CCCCC(=O)O[C@H]1CC[C@H]2[C@@H]3CCc4cc(O)ccc4[C@H]3CC[C@]12C`: the growth inhibition is 92.3% (active).

`C[C@]12CC[C@@H]3c4ccc(OC(=O)c5ccccc5)cc4CC[C@H]3[C@@H]1CC[C@@H]2O`: the growth inhibition was 73.8% (active).

For `COc1ccc(C(=O)C(CN2CCCC2)c2ccccc2)cc1` (centres undefined), the growth inhibition is 88.2% (active).

As to `CSC(=Nc1ccccc1)C1=C(O)COC1=O`, the growth inhibition was 3.6% (inactive).

With `COc1ccc(N2CCN(C3CC(=O)NC3=O)CC2)cc1` (centres undefined), the growth inhibition was 1.16% (inactive).

In the case of `COc1cccc(C(=O)N2CCN(Cc3ccccn3)CC2)c1OC`, the growth inhibition was -2.78% (inactive).

As to `Cc1ccc2[nH]c3c(c2c1)CCCC3C(N)=O` (centres undefined), the growth inhibition was 0.63% (inactive).

For the compound `O=C1CC(NCc2ccc3c(c2)OCO3)C(=O)N1Cc1ccc2c(c1)OCO2` (centres undefined), the growth inhibition is 0.14% (inactive).

Consider `CC(C)(C)c1cc(-c2ccco2)c(C#N)c(SCC#N)n1`, for which the growth inhibition is 5.39% (inactive).

In the case of `c1coc(CNc2ncnc3ccccc23)c1`, the growth inhibition is 23.6% (inactive).

On to `Cc1nnc(NCc2n[nH]c(=O)c3ccccc23)c2ccccc12`, for which the growth inhibition is 69.7% (active).

For `Clc1ccc(-c2nnc3sc(Cc4cccs4)nn23)c(Cl)c1`, the growth inhibition was 52.8% (active).

Take `O=C(NC1CCCCC1)Nn1c(-c2ccccc2)nc2ccccc2c1=O`: the growth inhibition was 5.81% (inactive).

`CC(C)(C)C1CCC2(CC1)C(C#N)=C(SCC(=O)Nc1ccccc1)NC(=O)C2C#N` (centres undefined): the growth inhibition was 70.2% (active).

Take `CCOC(=O)c1[nH]c2ccc(OC)cc2c1NC(=O)CCN1CCCC(C)C1` (centres undefined): the growth inhibition was 6.76% (inactive).

With `COC(=O)C(NC(C)=O)(Nc1ccc(Br)cc1)C(=O)OC`, the growth inhibition is 36.9% (inactive).

On to `N#Cc1nc(-c2cccs2)oc1NCc1ccccc1Cl`, for which the growth inhibition is 16.3% (inactive).

As for `CC(C)(C)c1nnc2sc(SCC(=O)c3ccccc3)nn2c1=O`, the growth inhibition is -7.24% (inactive).

With `CCC(=O)N(Cc1cccs1)C1CCOC(C)(C)C1` (centres undefined), the growth inhibition was 3.04% (inactive).

As to `O=c1[nH]nc2n1CCCCC2`, the growth inhibition was 2.49% (inactive).

With `C=CCn1c(=S)[nH]c2ccccc2c1=O`, the growth inhibition was 6.62% (inactive).

Turning to `COc1cccc2c1C(=O)c1c(O)c3c(c(O)c1C2=O)C[C@@](O)(C(C)=O)C[C@@H]3O[C@H]1C[C@H](N)[C@H](O)[C@H](C)O1`, the growth inhibition is 94.4% (active).

As to `CCOC(=O)C1/C(=N\O)CC(C)(O)C(C(=O)OCC)C1c1ccc(OC)c(OC)c1` (centres undefined), the growth inhibition is 2.33% (inactive).

As for `Cc1c(C(=O)O)c(=S)sn1CCOc1ccccc1`, the growth inhibition is 3.85% (inactive).

For `c1ccc2c(N3CCCCC3)nc(N3CCCCC3)nc2c1`, the growth inhibition is 25.8% (inactive).

As for `COc1cccc(-c2nc(NC(C)(C)C)c3ccccc3n2)c1O`, the growth inhibition was 20.9% (inactive).

On to `N#Cc1c(NCCN)nc(NCc2ccccc2)c2c1CCN(Cc1ccccc1)C2`, for which the growth inhibition is 91.8% (active).

As for `COCCNC(=O)c1c(N)n(CCC2=CCCCC2)c2nc3ccccc3nc12`, the growth inhibition is 91.2% (active).

Turning to `COc1ccc2[nH]c(C)c(C(=O)CN3CCN(C(=O)c4ccco4)CC3)c2c1`, the growth inhibition was 7.48% (inactive).

In the case of `COCCNc1ncnc2c1cnn2-c1ccc(Cl)cc1`, the growth inhibition is 26.1% (inactive).

Regarding `CCN(CC)CCN1C(=O)C(O)=C(C(=O)c2cc3ccccc3o2)C1c1cccnc1` (centres undefined), the growth inhibition is -1.01% (inactive).

As for `O=C(Nc1ccc(N2CCN(C(=O)c3ccccc3)CC2)c(Cl)c1)c1ccc(Br)o1`, the growth inhibition was 64.9% (active).

For `CCNC(=O)COn1c(SCC(=O)NCC)nc2ccccc2c1=O`, the growth inhibition was -0.37% (inactive).

Take `COC(=O)c1ccc(Oc2nc3ccccc3n3c(C)nnc23)cc1`: the growth inhibition was -4% (inactive).

Regarding `C=CCNc1nc(NCc2ccccc2)c(C#N)c2c1CN(C)CC2`, the growth inhibition is 70.9% (active).

For the compound `CCN1CCc2c(C#N)c(N3CCCCC3)nc(N3CCOCC3)c2C1`, the growth inhibition is 4.36% (inactive).

With `CC(C)Cc1nc(N2CCOCC2)c(C#N)c2c1CCC2`, the growth inhibition was 4.59% (inactive).

Turning to `COc1cccc(OC)c1OCCN1CCN(C(=O)c2ccco2)CC1`, the growth inhibition is 2.2% (inactive).

Turning to `CCOC(=O)C1CCN(c2nc3ccccc3nc2C(C#N)C(=O)OCCOC)CC1` (centres undefined), the growth inhibition was 13.4% (inactive).

Consider `CCCOC(=O)C1[C@H]2C(=O)N(Cc3ccco3)C[C@]23C=C[C@H]1O3` (some centres undefined), for which the growth inhibition is 9.74% (inactive).

With `CCCCCCc1cc2cc(C(=O)NC)c(=N)oc2cc1O`, the growth inhibition was 87.4% (active).

With `CCCCCn1c2nc3ccccc3nc2c2c(=O)n(CC(C)C)cnc21`, the growth inhibition was -1.51% (inactive).

Turning to `COc1cccc(OC)c1OCC(C)CNCC1CCCO1` (centres undefined), the growth inhibition was 3.8% (inactive).

For `CC1(C)Cc2c(c(N3CCOCC3)nc3sc4c(NCc5ccco5)nnnc4c23)CS1`, the growth inhibition was 32.9% (inactive).

Regarding `CNC(=O)c1cc2c(ccc3ccccc32)oc1=N`, the growth inhibition was 9.88% (inactive).

Consider `N/C(=N\S(=O)(=O)c1ccc(Cl)s1)c1ccccc1`, for which the growth inhibition was 13.5% (inactive).

As for `COc1cc(NC2=CC(=O)CC(C)(C)C2)cc(OC)c1OC`, the growth inhibition is 3.91% (inactive).

On to `CCOc1cccc(-c2nnc3sc(C4CCCCC4)nn23)c1`, for which the growth inhibition is 79% (active).

As to `Oc1ccccc1-c1nc(NCc2ccco2)c2ccccc2n1`, the growth inhibition is 31.9% (inactive).

Turning to `CSc1nnc2n(C3CCCCC3)c(=O)c3c4c(sc3n12)CCCC4`, the growth inhibition is 6.35% (inactive).

As for `CCC(=O)Oc1ccc(C(CC)C(CC)c2ccc(OC(=O)CC)cc2)cc1` (centres undefined), the growth inhibition is 62.3% (active).

`CCN(CC)CCn1c(O)c(N=O)c2ccccc21`: the growth inhibition is 2.91% (inactive).

`Cc1cc(=O)oc2c(CN3CCC(C)CC3)c(O)c(Cl)cc12`: the growth inhibition was -0.87% (inactive).

With `CCCCc1ccc(NC(=O)CSC2=C(C#N)C(c3ccco3)C3=C(CCCC3=O)N2)cc1` (centres undefined), the growth inhibition is 57.6% (active).

For `Cc1sc(-n2c(C)cc(/C=N/n3cnnc3)c2C)c(C#N)c1C`, the growth inhibition was 19.6% (inactive).

For `COc1ccc(C(CC(=O)N2CCOCC2)C(C)C)cc1` (centres undefined), the growth inhibition is -4.83% (inactive).

Regarding `CC1(C)Cc2c(c(N3CCCCC3)[nH]c(=S)c2C#N)CS1`, the growth inhibition was 4.02% (inactive).

Turning to `Cc1cc(OCCN2CCOCC2)nc2ccccc12`, the growth inhibition is 10.6% (inactive).

As to `CC(O)(C#CCN1CCOCC1)c1ccccc1` (centres undefined), the growth inhibition was 2.79% (inactive).

For `CCOC(=O)CSC1=C(C#N)C(c2ccc3c(c2)OCO3)CC(=O)N1` (centres undefined), the growth inhibition is 49.8% (inactive).

Regarding `Cn1c(=O)c2c(nc(NCc3ccco3)n2CCc2ccccc2)n(C)c1=O`, the growth inhibition is 34.5% (inactive).

With `COc1cccc(-c2nnc3sc(C4CCCCC4)nn23)c1`, the growth inhibition was 73.3% (active).

On to `CCOC(=O)c1ccc(NCC(O)COc2ccccc2)cc1` (centres undefined), for which the growth inhibition was 31.1% (inactive).

As for `O=c1[nH]c(CN2CCCCC2)nc2c1C1(CCCCC1)Cc1ccccc1-2`, the growth inhibition is -4.24% (inactive).

`Cc1c(CCC#N)c(N2CCCCC2)n2c(nc3ccccc32)c1C#N`: the growth inhibition was 4.5% (inactive).

For the compound `COc1ccc2c(c1)nc(N)n2Cc1ccccc1`, the growth inhibition is 21.8% (inactive).

On to `CCN(CC)CCCN1C(=O)C(=O)/C(=C(/O)c2ccccc2)C1c1cc(OC)ccc1OC` (centres undefined), for which the growth inhibition was 6.35% (inactive).

For `CN(C)c1cccc2c(S(=O)(=O)N3CCOCC3)cccc12`, the growth inhibition was 15.9% (inactive).

Take `O=c1[nH]c(CN2CCCCC2)nc2c1C1(CCCC1)Cc1ccccc1-2`: the growth inhibition was 2.71% (inactive).

Regarding `c1ccc(-c2nnc(OCCN3CCOCC3)c3ccccc23)cc1`, the growth inhibition was -0.08% (inactive).

`N#C/C(C(=O)NCc1ccco1)=C1/SC(Cc2ccc(Cl)cc2)C(=O)N1c1ccccc1` (centres undefined): the growth inhibition is 5.74% (inactive).

As for `COc1ccccc1C(=O)NCC(=O)n1nc(C)cc1C`, the growth inhibition is 4.23% (inactive).

Consider `COc1ccc(CNc2oc(COc3ccccc3Cl)nc2C#N)cc1`, for which the growth inhibition is 34.1% (inactive).

As for `COc1ccccc1-c1nnc2sc(C3CCCCC3)nn12`, the growth inhibition is 24.4% (inactive).

Consider `Cc1nn(C)cc1C1C2=C(CC(C)(C)CC2=O)OC2=C1C(=O)CC(C)(C)C2`, for which the growth inhibition was 1.38% (inactive).

Turning to `COc1ccc(Nc2nnc(C)c3ccccc23)cc1C(N)=O`, the growth inhibition is -0.95% (inactive).

As for `c1ccc2c(c1)[nH]c1c(N3CCN(C4CCCCC4)CC3)ncnc12`, the growth inhibition is 37.9% (inactive).

For the compound `O=C(COc1ccccc1)Nc1ccc(-c2nnc(-c3ccco3)o2)cc1`, the growth inhibition is -6.02% (inactive).

As for `COc1ccc(Nc2cc(C)nc3ccccc23)cc1`, the growth inhibition is 31.3% (inactive).

As to `CCN1CCN(c2nc3c(C)cccn3c(=O)c2/C=C(\C#N)S(=O)(=O)c2ccc(C)cc2)CC1`, the growth inhibition is 1.14% (inactive).

With `CCCC(CCC(=O)Nc1ccc(C(=O)OC)cc1)C(=O)O` (centres undefined), the growth inhibition was 5.31% (inactive).

For `COc1ccc(NC(=O)CSC2=C(C#N)C(c3ccco3)C3=C(CCCC3=O)N2)c(OC)c1` (centres undefined), the growth inhibition was 10.5% (inactive).

For the compound `COCCOC(=O)C1=C(C)NC(SCC(=O)NC(C)(C)C)=C(C#N)C1c1ccco1` (centres undefined), the growth inhibition was 32.6% (inactive).

As to `CC(C)C1Cc2c(sc3c2c(=O)n(Cc2ccccc2)c2nncn32)CO1` (centres undefined), the growth inhibition is 25.2% (inactive).

As to `Cc1c(Cl)c(C(F)(F)F)nn1CC(=O)N1CCSCC1`, the growth inhibition was 8.88% (inactive).

For `CCOC(=O)c1c(CN2CCN(CCO)CC2)n(C)c2cc(Br)c(OC)cc12`, the growth inhibition is 84.4% (active).

In the case of `Cc1cccc(N2C(=O)CC(N3CCN(Cc4ccc(Cl)cc4)CC3)C2=O)c1` (centres undefined), the growth inhibition is -1.79% (inactive).

Turning to `Clc1ccc2[nH]c3c(NCCN4CCOCC4)ncnc3c2c1`, the growth inhibition was 34.3% (inactive).

As to `CCCc1nnc(NC(=O)Nc2ccccc2OC)s1`, the growth inhibition is 17.3% (inactive).

`COc1ccc(C2=Nn3c(nnc3-c3cccnc3)SC2)cc1OC`: the growth inhibition is 25% (inactive).

On to `COCCOC(=O)C1=C(C)NC(C)=C(C(=O)OC(C)C)C1c1cccc([N+](=O)[O-])c1` (centres undefined), for which the growth inhibition is 34.4% (inactive).

Regarding `CCN(CC)CCN1C(=O)c2ccccc2NC1c1cc(OC)c(OC)c(OC)c1` (centres undefined), the growth inhibition was 0.59% (inactive).

As for `COc1ccc(C2=Nn3c(nnc3-c3ccccn3)SC2)cc1OC`, the growth inhibition was 3.8% (inactive).

With `COc1ccc2c(c1)[nH]c1c(=O)n(CC3CCCO3)cnc12` (centres undefined), the growth inhibition was 8.24% (inactive).

As for `COc1cccc(N2CCN(c3ncnc4c3[nH]c3ccccc34)CC2C)c1` (centres undefined), the growth inhibition was 91.9% (active).

With `CC(C)OC(=O)C(C#N)c1nc2ccccc2nc1N1CCCC1` (centres undefined), the growth inhibition was 18.3% (inactive).

As for `Clc1ccc(-n2ncc3c(NCc4cccs4)ncnc32)cc1`, the growth inhibition was 20.6% (inactive).

Source of the values: PubChem BioAssay AID371 (SRMLSC, 2006).
